Source: PubChem BioAssay (NCI)
Values joined by “and” are separate entries in the source; they are usually repeats but may differ in a detail not shown here. Identical values can stand only once. About 83,000 compounds went through this panel and 20% of them were active in at least one assay; those are over-represented in the sample as a whole.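 Compound tested at a single concentration for 48 hours in 96-well plates; a percent growth value below 10 was scored as active.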 Active and inactive are the calls of the source.

What follows are molecules tested on SW-620 colon (assay: NCI-60 one-dose screen, 48 h (100 = growth as untreated, 0 = no growth, -100 = all killed)). Settings: 10 µM unless noted.

| Compound | growth |
| --- | --- |
| Cc1ccc2c(n1)C(=O)C(Cl)=C(Nc1cccc(C)c1C)C2=O | -9.92% (active) |
| C[C@]12CC[C@H]3[C@@H](CC=C4C[C@@H](O)CC[C@@]43C)[C@@H]1CC[C@@H]2[C@](C)(O)CCc1cccnc1 | 83.1% (inactive) |
| CN1CCN(c2ccc(Nc3nc(NCCCNS(=O)(=O)c4ccc(C(F)(F)F)cc4)c4sccc4n3)cc2)CC1 | -33.5% (active) |
| Cc1ccc2c(n1)C(=O)C(Cl)=C(Nc1cccc(C(F)(F)F)c1)C2=O | -0.806% (active) |
| O=C(CN1CCN(c2cc(=O)[nH]c3ccc(F)cc23)CC1)N(c1ccccc1)c1ccccc1 | 104% (inactive) |
| Cc1[nH]c(C(=O)Nc2ccc(C(N)=O)cc2N2CCOC(C)C2)c(Cl)c1Cl (stereo not drawn) | 109% (inactive) |
| CC1(C)CC[C@]2(C(=O)O)CC[C@]3(C)C(=CC[C@@H]4[C@@]5(C)CC[C@H](NOCCCN)C(C)(C)[C@@H]5CC[C@]43C)[C@@H]2C1 | 83.8% (inactive) |
| Cc1ccc2c(n1)C(=O)C(Cl)=C(Nc1ccc(C#N)cc1)C2=O | -23.1% (active) |
| CC(=O)Nc1nc(C)c(-c2csc(Nc3ccccc3)n2)s1 | 57.8% (inactive) |
| O=C(/C=C/c1cccc(F)c1)c1cccc(OCCCCOc2cccc(C(=O)/C=C/c3cccc(F)c3)c2)c1 | 98.1% (inactive) |
| O=S(=O)(NCCCNc1nccc(-c2[nH]c(-c3ccccc3)nc2-c2ccc(F)c(O)c2)n1)c1ccc(C(F)(F)F)cc1 | 59.8% (inactive) |
| O=C(CCCCCCNC(=O)C(O)(O)C(F)(F)F)Nc1ncc(-c2ccccc2)s1 | 0.575% (active) |
| CN(C)c1ccc(/C=N/Nc2nc(N/N=C/c3ccc(N(C)C)cc3)nc(N3CCCCC3)n2)cc1 | 64.2% (inactive) |
| NC1[C@H]2CN(c3cnc(C(=O)Nc4cc(F)cc5cccnc45)cn3)C[C@@H]12 (stereo partly drawn) | 47.6% (inactive) |
| Clc1cccc(/C=N/Nc2nc(N/N=C/c3cccc(Cl)c3)nc(N3CCCCC3)n2)c1 | 103% (inactive) |
| CC(Nc1ncnc2ccc(-c3cnc4cnccn34)cc12)c1ccccc1 (stereo not drawn) | 85.7% (inactive) |
| CN1CCN(c2ccc(Nc3nc(NCCNC(=O)c4ccccc4)c4sccc4n3)cc2)CC1 | 49.1% (inactive) |
| O=C(CSc1nc2ccccc2c(=O)n1-c1ccccc1)N/N=C/c1ccc(Oc2ccc(Cl)cc2)cc1 | 43.1% (inactive) |

Each molecule was assayed on MCF7 breast in the same assay as above. Settings: 10 µM unless noted.

| Compound | growth |
| --- | --- |
| O=C(/C=C/Nc1ccc(S(=O)(=O)Nc2ncccn2)cc1)c1ccc(N=Cc2c(O)[nH]c3ccccc23)cc1 | 87.4% (inactive) |
| CCCCCN1C(=O)/C(=c2\sc3n(c2=O)C2C(NN=3)N(CC)C(=O)N2CC)c2cccc(C)c21 (stereo not drawn) | 18.2% (inactive) |
| C#C[C@]1(O)CC[C@H]2[C@@H]3CC=C4c5sc(Nc6ncccc6C)nc5CC[C@]4(C)[C@H]3CC[C@@]21C | -48.8% (active) |
| O=C1CSC(c2cn(-c3ccccc3)nc2-c2ccc(Cl)cc2)N1c1ccccc1 (stereo not drawn) | 83.5% (inactive) |
| CC(=O)Nc1ccccc1-c1nc2ccccc2s1 | 97.6% (inactive) |
| O=C(/C=C/c1cccc(Br)c1)c1cccc(OCCCCOc2cccc(C(=O)/C=C/c3cccc(Br)c3)c2)c1 | 89.5% (inactive) |
| C/C(=C(\c1ccc(O)cc1)c1ccc(OCCN2CCCCCC2)cc1)c1ccc(Cl)cc1 | -81.1% (active) |
| Clc1ccc(CSc2nnc(-c3ccc(Cl)cc3)n2-c2ccccc2)cc1 | 84.5% (inactive) |
| O=C(CCCCCCNC(=O)C(O)(O)C(F)(F)F)Nc1nc2ccccc2s1 | 9.8% (active) |
| CC(C)NC(=O)c1cc(-c2ccc(NC(=O)Nc3ccc(F)c(C(F)(F)F)c3)cc2)nc2cccnc12 | 91.8% (inactive) |
| COc1ccc(-c2cnc(NC(=O)CCCCCCNC(=O)C(O)(O)C(F)(F)F)s2)cc1 | 7.73% (active) |
| C/C=C/CC(C)C(O)[C@H](NC(=O)[C@@H]1CCCN1C(=O)[C@](C)(CC)NC(=O)CCCCCCCCC)C(=O)N[C@@](C)(CC)C(=O)N[C@@H](CCC(N)=O)C(=O)N[C@H](CCC(N)=O)C(=O)NC(C)(C)C(=O)NC(C)(C)C(=O)N[C@@H](CCC(N)=O)C(=O)N[C@H](CC(C)C)C(=O)N[C@H](CO)CC(C)C (stereo partly drawn) | 51.9% (inactive) and -62.3% (active) |
| CC1CC(=O)C2=C(C1)Nc1ccc(Br)cc1CC2c1c[nH]c2ccc(Br)cc12 (stereo not drawn) | 16.7% (inactive) |
| CC(C)(C)Nc1nc2c(OCCc3ccccc3)cccn2c1-c1cccc(Oc2ccccc2)c1 | 4.96% (active) |
| CCCC/C(=C\c1ccc(O)c(O)c1)C(=O)NC(Cc1ccccc1)C(=O)C(=O)NCCc1ccc(OC)cc1 (stereo not drawn) | 95% (inactive) |
| COC(=O)c1cccc(NC2=C(Cl)C(=O)c3nc(C)ccc3C2=O)c1 | -35.2% (active) |
| NC1CC2(CCN(c3cnc(C(=O)Nc4cc(F)cc5cccnc45)cn3)CC2)C1 | 46.2% (inactive) |
| COC(=O)c1ccc(NC2=C(Cl)C(=O)c3nc(C)ccc3C2=O)cc1 | 30.5% (inactive) |
| CC(Nc1c(C#N)cnc2ccc(-c3cncc(-c4n[nH]c(=O)o4)c3)cc12)c1ccccc1 (stereo not drawn) | 8.39% (active) |
| CC(=O)OC[C@]12CC[C@@H](C(=O)/C=C/c3cccnc3)[C@@H]1[C@H]1CC[C@@H]3[C@@]4(C)CC[C@H](OC(C)=O)C(C)(C)[C@@H]4CC[C@@]3(C)[C@]1(C)CC2 | -26.8% (active) |

| Compound | growth |
| --- | --- |
| CC(O)c1cccc(/C(N)=N/C(N)=N/c2nc3ccccc3s2)c1 (stereo not drawn) | 90.5% (inactive) |
| CC(C)=CCC[C@](C)(O)[C@H]1CC[C@]2(C)[C@@H]1CC[C@@H]1[C@@]3(C)CC[C@H](N)C(C)(C)[C@@H]3CC[C@]12C | 3.07% (active) |
| Cc1ccc2c(n1)C(=O)C(Cl)=C(Nc1cccc(C)c1C)C2=O | -59.3% (active) |
| C[C@]12CC[C@H]3[C@@H](CC=C4C[C@@H](O)CC[C@@]43C)[C@@H]1CC[C@@H]2[C@](C)(O)CCc1cccnc1 | 35.2% (inactive) |
| CN1CCN(c2ccc(Nc3nc(NCCCNS(=O)(=O)c4ccc(C(F)(F)F)cc4)c4sccc4n3)cc2)CC1 | -70% (active) |
| Cc1ccc2c(n1)C(=O)C(Cl)=C(Nc1cccc(C(F)(F)F)c1)C2=O | -54.7% (active) |
| O=C(CN1CCN(c2cc(=O)[nH]c3ccc(F)cc23)CC1)N(c1ccccc1)c1ccccc1 | 96.7% (inactive) |
| Cc1[nH]c(C(=O)Nc2ccc(C(N)=O)cc2N2CCOC(C)C2)c(Cl)c1Cl (stereo not drawn) | 93% (inactive) |
| CC1(C)CC[C@]2(C(=O)O)CC[C@]3(C)C(=CC[C@@H]4[C@@]5(C)CC[C@H](NOCCCN)C(C)(C)[C@@H]5CC[C@]43C)[C@@H]2C1 | 68.2% (inactive) |
| Cc1ccc2c(n1)C(=O)C(Cl)=C(Nc1ccc(C#N)cc1)C2=O | 18.7% (inactive) |
| CC(=O)Nc1nc(C)c(-c2csc(Nc3ccccc3)n2)s1 | 12.3% (inactive) |
| O=C(/C=C/c1cccc(F)c1)c1cccc(OCCCCOc2cccc(C(=O)/C=C/c3cccc(F)c3)c2)c1 | 54.6% (inactive) |
| O=S(=O)(NCCCNc1nccc(-c2[nH]c(-c3ccccc3)nc2-c2ccc(F)c(O)c2)n1)c1ccc(C(F)(F)F)cc1 | 7.95% (active) |
| O=C(CCCCCCNC(=O)C(O)(O)C(F)(F)F)Nc1ncc(-c2ccccc2)s1 | 11.7% (inactive) |
| CN(C)c1ccc(/C=N/Nc2nc(N/N=C/c3ccc(N(C)C)cc3)nc(N3CCCCC3)n2)cc1 | 31.1% (inactive) |
| NC1[C@H]2CN(c3cnc(C(=O)Nc4cc(F)cc5cccnc45)cn3)C[C@@H]12 (stereo partly drawn) | 6.12% (active) |
| Clc1cccc(/C=N/Nc2nc(N/N=C/c3cccc(Cl)c3)nc(N3CCCCC3)n2)c1 | 83.1% (inactive) |
| CC(Nc1ncnc2ccc(-c3cnc4cnccn34)cc12)c1ccccc1 (stereo not drawn) | 33.5% (inactive) |
| CN1CCN(c2ccc(Nc3nc(NCCNC(=O)c4ccccc4)c4sccc4n3)cc2)CC1 | 25.7% (inactive) |
| O=C(CSc1nc2ccccc2c(=O)n1-c1ccccc1)N/N=C/c1ccc(Oc2ccc(Cl)cc2)cc1 | 64.5% (inactive) |
